Measured values from PubChem BioAssay (EPA / NIEHS).
Inconclusive results are not listed. Active and inactive are the calls of the source. How the source made its calls, unless noted: active means hit-call score of the fitted dose curve at least 0.9, where 1 is the maximum; inactive means score below 0.9.

What was measured:
[1] = BSK_LPS_PGE2: BioMAP Diversity Plus: LPS Assay for Prostaglandin E2 (PGE2) Biomarker Activity (AID 2283082); conditions: primary human HUVEC with PBMC; actives raise or lower the signal;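 on AC50: secreted prostaglandin E2 measured by ELISA in LPS-stimulated co-culture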
Outline: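 LPS-activated HUVEC/PBMC co-culture; cmpd dosed, 24 h; PGE2 by ELISA; bidirectional fit vs DMSO; SRB (0.1%, TCA-fixed, 560 nm) in parallel plates for overt cytotox.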

[2] = read-out: Macrophage colony-stimulating factor (MCSF), CSF1 (gene 1435); test: BSK_LPS_MCSF: BioMAP Diversity Plus: LPS Assay for Macrophage colony-stimulating factor (MCSF) Biomarker Activity (AID 2283083); conditions: primary human HUVEC with PBMC; actives raise or lower the signal
Outline: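 HUVEC + PBMC co-culture (human primary), 24 h post-dose; M-CSF by ELISA; gain/loss of signal fitted bidirectionally vs DMSO baseline.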

[3] = read-out: Tissue Factor, F3 (gene 2152); test: BSK_LPS_TissueFactor: BioMAP Diversity Plus: LPS Assay for Tissue Factor Biomarker Activity (AID 2283084); conditions: primary human HUVEC with PBMC; actives raise or lower the signal
Outline: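 HUVEC/PBMC co-culture, LPS-activated; CD142 ELISA read 24 h post-dose; bidirectional curve fit vs DMSO negative control.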

[4] = read-out: Tumor necrosis factor (Homo sapiens) (UniProt P01375); test: BSK_LPS_TNFa: BioMAP Diversity Plus: LPS Assay for Tumour Necrosis Factor alpha (TNFa) Biomarker Activity (AID 2283085); conditions: primary human HUVEC with PBMC; actives raise or lower the signal
Outline: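 Read-out is ELISA of TNFa in primary human endothelial cell–PBMC co-cultures at 24 h after compound. Activity in either direction was fitted against DMSO.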

CD38, CD38 (gene 952) = test: BSK_SAg_CD38: BioMAP Diversity Plus: SAg Assay for CD38 Biomarker Activity (AID 2283087); conditions: primary human HUVEC with PBMC; actives raise or lower the signal
Outline: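 Human HUVEC plus PBMC co-culture stimulated with superantigen; CD38 measured by ELISA 24 h after chemical dosing. Fluorescence read-out, bidirectional fit against DMSO; cytotoxicity tracked in parallel by SRB and Alamar Blue.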

CD40, CD40 (gene 958) = test: BSK_SAg_CD40: BioMAP Diversity Plus: SAg Assay for CD40 Biomarker Activity (AID 2283088); conditions: primary human HUVEC with PBMC; actives raise or lower the signal
Outline: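 HUVEC/PBMC co-culture, 24 h post-dose; CD40 by ELISA, fluorescence intensity; bidirectional fit vs DMSO negative control.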

CD69, CD69 (gene 969) = test: BSK_SAg_CD69: BioMAP Diversity Plus: SAg Assay for CD69 Biomarker Activity (AID 2283089); conditions: primary human HUVEC with PBMC; actives raise or lower the signal
Outline: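 Primary human vascular co-culture (umbilical vein endothelium with peripheral blood mononuclear cells) exposed to test chemical for 24 h. CD69 levels quantified by fluorescence ELISA; DMSO served as negative control for bidirectional fitting.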

[5] = read-out: E-selectin (Homo sapiens) (UniProt P16581); test: BSK_SAg_Eselectin: BioMAP Diversity Plus: SAg Assay for Eselectin Biomarker Activity (AID 2283091); conditions: primary human HUVEC with PBMC; actives raise or lower the signal
Outline: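 E-selectin ELISA readout at 24 h post-dosing in human umbilical vein endothelial cell/PBMC co-culture; gain or loss of signal fitted relative to DMSO baseline.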

[6] = read-out: Monokine induced gamma interferon (MIG), CXCL9 (gene 4283); test: BSK_SAg_MIG: BioMAP Diversity Plus: SAg Assay for Monokine induced gamma interferon (MIG) Biomarker Activity (AID 2283092); conditions: primary human HUVEC with PBMC; actives raise or lower the signal
Outline: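 Endothelial cells and PBMC were co-cultured, exposed to test chemicals, and sampled 24 h later. MIG was measured by ELISA, and responses were fitted in both directions relative to DMSO.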

[7] = read-out: Interleukin-8 (IL8), CXCL8 (gene 3576); test: BSK_SAg_IL8: BioMAP Diversity Plus: SAg Assay for Interleukin-8 (IL8) Biomarker Activity (AID 2283094); conditions: primary human HUVEC with PBMC; actives raise or lower the signal
Outline: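 ELISA read-out of IL-8 in a primary human vascular co-culture (umbilical vein endothelium plus PBMC), taken 24 h after compound addition. Values derive from bidirectional fits against DMSO negative controls.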

[8] = BSK_SAg_Proliferation: Cell Proliferation Assessment in the BioMAP Diversity Plus: SAg Assay (AID 2283095); conditions: primary human HUVEC with PBMC;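 further: relative cell number as total protein by SRB absorbance in sub-confluent culture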
Outline: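 Cells (endothelium plus PBMC, human primary) were dosed with chemical, cultured 96 h, fixed in 10% TCA and stained with 0.1% SRB. Absorbance at 560 nm gave relative protein, fitted bidirectionally relative to DMSO.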

[9] = BSK_SAg_SRB: Viability Assessment in the BioMAP Diversity Plus: SAg Assay (AID 2283096); conditions: primary human HUVEC with PBMC;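 further: cells read one day after compound addition; hits may be either gain or loss of signal compared with DMSO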
Outline: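 Total protein by sulforhodamine B staining, 24 h after dosing, in HUVEC–PBMC co-culture; DMSO-referenced bidirectional fitting.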

[10] = BSK_SAg_PBMCCytotoxicity: PBMC Cytotoxicity Assessment in the BioMAP Diversity Plus: SAg Assay (AID 2283093); conditions: primary human HUVEC with PBMC;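 further: PBMC viability measured as Alamar Blue reduction fluorescence at 546/580 nm; fitted both ways against DMSO so a hit may be loss or gain of signal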
Outline: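 Compound added to 75,000 PBMC/well for 1 h; SEB and TSST-1 then added at 20 ng/mL final each; 90 h incubation; Alamar Blue 6 h; read 546/580 nm ex/em. Activity fitted bidirectionally relative to DMSO baseline.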

[11] = target: human CYP1A2, CYP1A2 (gene 1544) (UniProt P05177); test: NVS_ADME_hCYP1A2: NovaScreen (NVS) CYP450-related Enzyme Activity (ADME) Assay for human CYP1A2 (AID 2283102; active means hit-call score of the fitted dose curve at least 0.9, where 1 is the maximum)
Outline: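 Fluorescence-intensity enzyme activity read-out, taken 0.5 h post-dosing, using insect-cell-derived recombinant CYP1A2 and specific fluorescent substrate. Acetonitrile served as negative control/baseline. Single-concentration duplicate screen at 10 uM, then concentration-response follow-up.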

[12] = read-out: Monocyte Chemoattractant Protein-1 (MCP1), CCL2 (gene 6347); test: BSK_SAg_MCP1: BioMAP Diversity Plus: SAg Assay for Monocyte Chemoattractant Protein-1 (MCP1) Biomarker Activity (AID 2283090); conditions: primary human HUVEC with PBMC; actives raise or lower the signal
Outline: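 MCP-1 levels in the endothelial–PBMC SAg co-culture were quantified by ELISA at 24 h post-dosing; both increases and decreases versus DMSO scored. Cytotoxicity monitored by SRB total protein in parallel cultures.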

[13] = target: human CYP1A1, CYP1A1 (gene 1543) (UniProt P04798); test: NVS_ADME_hCYP1A1: NovaScreen (NVS) CYP450-related Enzyme Activity (ADME) Assay for human CYP1A1 (AID 2283100; active means hit-call score of the fitted dose curve at least 0.9, where 1 is the maximum)
Outline: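 Read-out: fluorescence intensity from enzymatic turnover of substrate by recombinant CYP1A1, loss of signal indicating inhibition. Incubation 1 h post-dose. Primary single-point 10 uM in duplicate; actives rerun singly with top concentration 20 uM.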

[14] = read-out: Vascular cell adhesion molecule 1 (VCAM1), VCAM1 (gene 7412); test: BSK_LPS_VCAM1: BioMAP Diversity Plus: LPS Assay for Vascular cell adhesion molecule 1 (VCAM1) Biomarker Activity (AID 2283086); conditions: primary human HUVEC with PBMC; actives raise or lower the signal
Outline: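 HUVEC + PBMC co-culture, LPS system; compound 24 h; VCAM-1 by ELISA; bidirectional fit vs DMSO control; parallel SRB (0.1%, TCA-fixed, 560 nm) for cytotoxicity.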

[15] = target: human CYP19A1, CYP19A1 (gene 1588) (UniProt P11511); test: NVS_ADME_hCYP19A1: NovaScreen (NVS) CYP450-related Enzyme Activity (ADME) Assay for human CYP19A1 (AID 2283098; active means hit-call score of the fitted dose curve at least 0.9, where 1 is the maximum)
Outline: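 Biochem, cell-free; recombinant enzyme + specific substrate; fluorescence intensity at 0.5 h post-dose; 10 uM duplicate primary, conc. series for actives; acetonitrile = negative control/baseline; positive and negative controls on every plate.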

Measured: AC50

Chain of Tumor necrosis factor (Homo sapiens) (P01375 whole entry, looked up): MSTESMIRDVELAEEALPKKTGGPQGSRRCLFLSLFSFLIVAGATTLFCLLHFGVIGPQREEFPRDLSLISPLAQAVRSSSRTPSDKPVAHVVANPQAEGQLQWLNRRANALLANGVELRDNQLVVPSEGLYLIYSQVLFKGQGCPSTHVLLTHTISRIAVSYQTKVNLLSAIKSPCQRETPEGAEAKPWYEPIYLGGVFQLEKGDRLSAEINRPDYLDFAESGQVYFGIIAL
Chain of E-selectin (Homo sapiens) (P16581 whole entry, looked up): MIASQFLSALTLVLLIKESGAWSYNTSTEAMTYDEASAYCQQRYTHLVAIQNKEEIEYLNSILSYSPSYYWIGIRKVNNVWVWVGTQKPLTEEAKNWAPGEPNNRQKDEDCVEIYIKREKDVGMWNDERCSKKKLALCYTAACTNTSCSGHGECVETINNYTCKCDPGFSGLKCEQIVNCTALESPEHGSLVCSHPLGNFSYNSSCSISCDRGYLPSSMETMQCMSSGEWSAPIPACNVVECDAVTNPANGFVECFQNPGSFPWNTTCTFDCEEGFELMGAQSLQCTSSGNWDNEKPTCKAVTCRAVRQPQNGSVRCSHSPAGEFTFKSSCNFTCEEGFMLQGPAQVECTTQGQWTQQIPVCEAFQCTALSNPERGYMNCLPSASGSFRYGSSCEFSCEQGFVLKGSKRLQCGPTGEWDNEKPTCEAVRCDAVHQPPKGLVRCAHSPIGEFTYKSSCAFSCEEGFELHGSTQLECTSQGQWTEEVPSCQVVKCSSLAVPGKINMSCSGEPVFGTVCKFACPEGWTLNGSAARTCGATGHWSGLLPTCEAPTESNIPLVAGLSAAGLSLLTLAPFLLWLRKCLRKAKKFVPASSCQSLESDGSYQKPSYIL
Chain of human CYP1A1, CYP1A1 (gene 1543) (P04798 whole entry, looked up): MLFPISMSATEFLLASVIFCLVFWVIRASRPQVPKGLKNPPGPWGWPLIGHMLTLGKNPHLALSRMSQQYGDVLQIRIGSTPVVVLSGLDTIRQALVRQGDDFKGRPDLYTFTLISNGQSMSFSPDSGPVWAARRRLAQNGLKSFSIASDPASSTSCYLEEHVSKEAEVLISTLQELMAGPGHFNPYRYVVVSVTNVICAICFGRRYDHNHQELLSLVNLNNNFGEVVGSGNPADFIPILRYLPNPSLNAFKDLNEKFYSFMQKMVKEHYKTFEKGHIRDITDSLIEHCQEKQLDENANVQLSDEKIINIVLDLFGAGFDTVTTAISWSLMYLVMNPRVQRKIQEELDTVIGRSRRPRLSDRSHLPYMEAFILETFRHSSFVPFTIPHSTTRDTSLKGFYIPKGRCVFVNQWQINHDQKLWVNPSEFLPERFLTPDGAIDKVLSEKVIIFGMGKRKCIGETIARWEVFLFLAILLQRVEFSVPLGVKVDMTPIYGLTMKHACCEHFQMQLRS
Chain of human CYP1A2, CYP1A2 (gene 1544) (P05177 whole entry, looked up): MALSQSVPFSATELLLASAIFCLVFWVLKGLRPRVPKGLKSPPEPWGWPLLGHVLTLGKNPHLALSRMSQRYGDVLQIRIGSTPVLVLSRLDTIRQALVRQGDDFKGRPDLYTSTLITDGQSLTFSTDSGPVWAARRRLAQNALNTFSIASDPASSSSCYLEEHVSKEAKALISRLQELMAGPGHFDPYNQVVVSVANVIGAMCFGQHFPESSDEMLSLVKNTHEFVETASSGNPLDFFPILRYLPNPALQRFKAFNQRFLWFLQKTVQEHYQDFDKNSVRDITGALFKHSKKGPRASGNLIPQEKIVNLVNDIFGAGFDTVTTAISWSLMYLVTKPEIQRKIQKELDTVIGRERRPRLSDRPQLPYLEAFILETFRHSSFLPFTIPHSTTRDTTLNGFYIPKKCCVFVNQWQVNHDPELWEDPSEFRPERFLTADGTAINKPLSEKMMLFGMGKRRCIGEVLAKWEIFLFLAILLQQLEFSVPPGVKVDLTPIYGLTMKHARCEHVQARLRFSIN
Chain of human CYP19A1, CYP19A1 (gene 1588) (P11511 whole entry, looked up): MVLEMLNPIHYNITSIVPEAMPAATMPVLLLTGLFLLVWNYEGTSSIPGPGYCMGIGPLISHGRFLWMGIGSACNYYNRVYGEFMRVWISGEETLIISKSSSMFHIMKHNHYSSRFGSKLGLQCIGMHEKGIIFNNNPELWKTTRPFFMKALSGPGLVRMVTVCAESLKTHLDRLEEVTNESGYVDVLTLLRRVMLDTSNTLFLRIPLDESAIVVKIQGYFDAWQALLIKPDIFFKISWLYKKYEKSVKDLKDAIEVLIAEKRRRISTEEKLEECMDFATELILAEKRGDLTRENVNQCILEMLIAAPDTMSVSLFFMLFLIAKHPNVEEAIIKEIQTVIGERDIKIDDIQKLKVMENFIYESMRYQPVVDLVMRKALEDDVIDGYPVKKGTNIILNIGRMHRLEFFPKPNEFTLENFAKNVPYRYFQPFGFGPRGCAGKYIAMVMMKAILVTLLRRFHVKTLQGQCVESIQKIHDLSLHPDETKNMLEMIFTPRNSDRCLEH

C=CCCCCCCCCCCCC
not listed: [9] | [10] | [11] | [12] | [13] | [14] | [15]
inactive: all other assays above

CCCCCCCCCCCCCCCCO
not listed: [10] | [11] | [12] | [13] | [14] | [15]
inactive: all other assays above

COc1ccc(C(=O)Nc2nc3ccccc3c(NCc3ccccc3)c2C#N)cc1
active: [2] 3970 nM | [8] 6220 nM
not listed: [9] | [12] | [13] | [14] | [15]
inactive: all other assays above

CC(C)(O)c1ccc(CNC(=O)c2cccnc2Oc2ccc(F)cc2)cc1
active: [4] 598 nM | CD38, CD38 (gene 952) 1190 nM | [12] 1160 nM | [5] 737 nM
not listed: CD69, CD69 (gene 969) | [11] | [14] | [15]
inactive: all other assays above

CC(=O)CC(c1ccccc1)c1c(O)c2ccccc2oc1=O (stereo not given)
active: [4] 711 nM
inactive: [1] | [2] | [3] | CD40, CD40 (gene 958) | [12] | [5] | [6] | [7] | [8]

C#CC(O)C(CC)CCCC (stereo not given)
not listed: [11] | [12] | [13] | [14] | [15]
inactive: all other assays above

CC(=O)O
inactive: [1] | [2] | [3] | [4] | CD40, CD40 (gene 958) | [5] | [6] | [7] | [8]

O=NO
not listed: CD38, CD38 (gene 952) | [11] | [13] | [14] | [15]
inactive: all other assays above

CCCCc1nc2cccnc2n1Cc1ccc(-c2ccccc2-c2nnn[nH]2)cc1
not listed: CD38, CD38 (gene 952) | [9] | [11] | [13] | [14] | [15]
inactive: all other assays above

CCC(C)N(C)C(=O)c1cc2ccccc2c(-c2ccccc2Cl)n1 (stereo not given)
not listed: CD38, CD38 (gene 952) | CD69, CD69 (gene 969) | [11] | [14] | [15]
inactive: all other assays above

Cc1cc(Cc2ccc(N)c(C)c2)ccc1N
active: [5] 5100 nM
not listed: [2] | CD69, CD69 (gene 969) | [9] | [10] | [12] | [13] | [15]
inactive: all other assays above

O=C1NC(=O)C(c2ccccc2)(c2ccccc2)N1
not listed: CD38, CD38 (gene 952) | [10] | [11] | [12] | [13] | [14] | [15]
inactive: all other assays above

CS(=O)(=O)c1ccc([C@@H](C[C@H]2CCC(=O)C2)C(=O)Nc2cnccn2)cc1Cl
not listed: CD38, CD38 (gene 952) | CD69, CD69 (gene 969) | [11] | [13] | [14] | [15]
inactive: all other assays above

Cc1ccc(C(C)(C)C)c(O)c1
active: [1] 3090 nM
not listed: CD38, CD38 (gene 952) | [10] | [11] | [13] | [14] | [15]
inactive: all other assays above

C/C=C/C=C/C(=O)O
not listed: CD38, CD38 (gene 952) | CD69, CD69 (gene 969) | [9] | [10] | [11] | [13] | [14]
inactive: all other assays above

O=Cc1ccccc1C=O
active: [4] 1530 nM
not listed: CD38, CD38 (gene 952) | [11] | [13] | [14] | [15]
inactive: all other assays above
